Records with an inconclusive call do not appear. The source made the active and inactive calls. Unless noted, the call rests on the fitted dose curve; in most records, active means well fitted curve in the direction sought with a large enough effect; inconclusive means small, poorly fitted or top-dose-only effect, or another doubt; inactive means no such curve, though single readings can be large; an effect the other way counts as inactive or inconclusive.
Tests used:
[1] = HEK293 24hr Apoptosis Induction qHTS against the NCATS CANVASS Library (AID 1347359)
Outline: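 HEK293 cells (500/well, DMEM + 10% FBS) were exposed to compounds in an 11-point series for 24 hours at 37 degrees C, then caspase-3/7 activity was read by Caspase-Glo DEVD luciferase luminescence after 15 min.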

[2] = HPAF-II 18hr Apoptosis Induction qHTS against the NCATS CANVASS Library (AID 1347360)
Outline: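 HPAF-II cells (500/well, DMEM + 10% FBS) were exposed to compounds for 18 hours at 37 degrees C. Caspase-3/7 activity was then read by Caspase-Glo 3/7 luminescence after 15 min at room temperature.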

[3] = HEK293 12hr Apoptosis Induction qHTS against the NCATS CANVASS Library (AID 1347361)
Outline: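 Read-out: Caspase-Glo 3/7 luminescence (DEVD substrate), 15 min RT. Preceded by 12 h compound exposure of HEK293, 500 cells/well, 11-pt qHTS titration; doxorubicin titration as control.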

[4] = target: Luciferin 4-monooxygenase (Photinus pyralis) (UniProt P08659); assay: Firefly luciferase counterscreen qHTS: Assay Interference Panel against the NCATS CANVASS Library (AID 1347363)
Outline: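 Purified P. pyralis luciferase was added to compounds (11-point series) preincubated 15 min at room temperature with substrate containing 0.013 mM D-luciferin and 0.013 mM ATP; luminescence was read after 5 min.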

[5] = KB-8-5-11 Cancer Cell Toxicity qHTS against the NCATS CANVASS Library (AID 1347364)
Outline: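 Terse: KB-8-5-11, 500 cells/well, 72 hr, 37C/5% CO2, 11-pt titration, CellTiter-Glo readout; confirmatory runs ± 1uM tariquidar in medium.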

[6] = KB-3-1 Cancer Cell Toxicity qHTS against the NCATS CANVASS Library (AID 1347366)
Outline: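 KB-3-1 cells (500 cells/well) in DMEM + 10% FBS were treated with compounds for 72 hr at 37C, 5% CO2. Viability was read as CellTiter-Glo luminescence after 10 minutes at room temperature.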

[7] = qHTS for ATAD5 Agonist screened against the NCATS CANVASS Library (AID 1347367)
Outline: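 HEK293T cells stably carrying an ATAD5-controlled luciferase reporter (2000 cells/well) attached for 5 hr, then received compounds in an 11-point series for 16hr at 37C. Luminescence was read after a 30 min room-temperature reagent step.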

[8] = MCF7 Cancer Cell Toxicity qHTS against the NCATS CANVASS Library (AID 1347369)
Outline: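 MCF7, 500 cells/well; cpds 11-pt qHTS; 72 hr, 37C/5% CO2; CellTiterGlo ATP luminescence.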

[9] = J3T Cancer Cell Toxicity qHTS against the NCATS CANVASS Library (AID 1347371)
Outline: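 Luminescence from CellTiterGlo, reporting cellular ATP, serves as the viability measure after 72 hr compound treatment of J3T canine glioma cells seeded at 500 cells/well.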

[10] = target: Nuclear receptor subfamily 1 group I member 3 (Homo sapiens) (UniProt Q14994); assay: qHTS for Constitutive Androstane Receptor (CAR) Antagonist screened against the NCATS CANVASS Library (AID 1347372)
Outline: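 Cells were seeded and left 4hr to attach, then received compound at 11 concentrations and 50 nM CITCO. Following 24hr incubation, fluorescence viability and luciferase luminescence were read sequentially.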

[11] = target: Nuclear receptor subfamily 1 group I member 3 (Homo sapiens) (UniProt Q14994); assay: qHTS for Constitutive Androstane Receptor (CAR) Agonist screened against the NCATS CANVASS Library (AID 1347373)
Outline: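 Cells were plated and allowed to attach for 4hr, then dosed with compound in an 11-point series alongside 1.5uM PK11195. After 24hr at 37C, viability was measured fluorometrically and CAR-driven CYP2B6 reporter luminescence was recorded.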

[12] = qHTS for Hypoxia signaling pathway (HIF-1) antagonists against the NCATS CANVASS Library (AID 1347374)
Outline: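 Antagonism scored as loss of CoCl2-driven (60 uM stock added) HRE beta-lactamase signal, read by CCF4 FRET at 460/530 nm. Compounds were tested in an 11-point series on ME-180 reporter cells for 17 hrs at 37C, with parallel CellTiter-Glo cytotoxicity.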

[13] = qHTS for Hypoxia signaling pathway (HIF-1) agonists against the NCATS CANVASS Library (AID 1347375)
Outline: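 Cells plated and rested 5 h, compounds pinned in DMSO across 11 concentrations, incubated 17 h at 37C, loaded with CCF4-AM for 2 h, fluorescence read at 460 and 530 nm, then CellTiter-Glo luminescence measured for viability and normalization.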

[14] = 10-beta competent E. coli microbial cell viability qHTS against the NCATS CANVASS Library (AID 1347376)
Outline: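 Bacterial suspension diluted to 0.2 OD was dosed with compounds, 11-point series, then held overnight at 37C. BacTiter-Glo reagent was added, and after 20 min at room temperature ATP-dependent luminescence was measured.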

[15] = DH5-alpha competent E. coli microbial cell viability qHTS against the NCATS CANVASS Library (AID 1347377); details: outcome: at 46.1 µM (top of the series)
Outline: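 Bacteria were dispensed at 0.2 OD, then compounds were pin-transferred. Plates were incubated overnight at 37C, after which BacTiter-Glo was added and luminescence measured 20 min later.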

[16] = Inflammasome Signaling qHTS Counterscreen: IL-1-beta AlphaLISA counterscreen against the NCATS CANVASS Library (AID 1347381)
Outline: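 Purified IL-1-beta (4 pg/well) + compound, 11-pt conc. series; acceptor beads 6 ug/mL + biotin-Ab 0.6 nM final, 1 h RT; SA-donor 24 ug/ml final, 30 min dark RT; read ex 680/em 615.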

[17] = qHTS for Activators of p53 Stress Response Pathway screened against the NCATS CANVASS Library (AID 1347388)
Outline: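 p53RE-bla HCT-116 cells (4000/well) were plated 5 h at 37C, exposed to compounds for 16 h at 37C over an 11-point concentration series, then loaded with CCF4 for 2 h at room temperature; 460/530 nm emission ratio read.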

[18] = qHTS for activators of dead-cell proteases activity screened against the NCATS CANVASS Library (AID 1347392)
Outline: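 Cytotoxicity in HepG2 cells was assessed by released protease cleaving AAF-aminoluciferin, with luminescence as signal. Exposure lasted 5 h at 37C across an 11-point series.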

[19] = qHTS for inhibitors of ER calcium dysfunction: SERCaMP assay screened against the NCATS CANVASS Library (AID 1347393)
Outline: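 qHTS in SH-SY5Y reporter cells: 16 h compound pretreatment, 4 h thapsigargin, then secreted Gaussia luciferase measured by luminescence.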

[20] = Vero-766 cells viability qHTS against the NCATS CANVASS Library: Counterscreen for Zika virus inhibition assay (AID 1347394)
Outline: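 Uninfected Vero 766 (African green monkey) cells, 1000/well, attached overnight, then exposed 72 h at 37C to compounds (11-point qHTS). Viability read by CellTiter-Glo luminescence; media-only wells served as 100% inhibition.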

[21] = qHTS for inhibitors of Wild type Zika virus screened against the NCATS CANVASS Library (AID 1347396)
Outline: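 Luminescent CellTiter Glo read-out of virus-induced cytotoxicity, 72 h post-infection, in Vero 766 cells. Compounds were tested at 11 concentrations; uninfected, vehicle-treated wells defined 100% inhibition.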

[22] = Redox Reaction Profiling qHTS: Assay Interference Panel against the NCATS CANVASS Library (AID 1347401)
Outline: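 Quantitative HTS over an 11-point series was run in HEPES pH 7.3 with 50 mM NaCl, 200 uM DTT and 5 uM resazurin. Initial and 15-min resorufin fluorescence readings were taken.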

[23] = qHTS for inhibitors of Rabies Virus screened against the NCATS CANVASS Library (AID 1347402; calls by dose curve)
[24] = Primary qHTS for small molecule stabilizers of the endoplasmic reticulum resident proteome: Secreted ER Calcium Modulated Protein (SERCaMP) assay (AID 1508630)
Outline: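 The SH-SY5Y reporter protocol was run at 3 concentrations up to 38.3 uM (primary) or 11 concentrations (follow-up): 16 h compound, 100 nM thapsigargin for 4 h, then extracellular luciferase luminescence.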

Measured: Potency

Sequence of Nuclear receptor subfamily 1 group I member 3 (Homo sapiens) (Q14994 whole entry, looked up): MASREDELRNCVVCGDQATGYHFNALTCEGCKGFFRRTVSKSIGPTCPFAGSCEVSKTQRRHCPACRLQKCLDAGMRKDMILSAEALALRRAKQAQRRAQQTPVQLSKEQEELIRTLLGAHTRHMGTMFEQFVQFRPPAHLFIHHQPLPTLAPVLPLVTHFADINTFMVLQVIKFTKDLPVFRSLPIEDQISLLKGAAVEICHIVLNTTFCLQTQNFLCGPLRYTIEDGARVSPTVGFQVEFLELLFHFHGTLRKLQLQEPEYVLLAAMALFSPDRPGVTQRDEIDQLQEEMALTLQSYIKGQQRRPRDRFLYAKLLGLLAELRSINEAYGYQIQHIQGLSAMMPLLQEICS
Sequence of Luciferin 4-monooxygenase (Photinus pyralis) (P08659 whole entry, looked up): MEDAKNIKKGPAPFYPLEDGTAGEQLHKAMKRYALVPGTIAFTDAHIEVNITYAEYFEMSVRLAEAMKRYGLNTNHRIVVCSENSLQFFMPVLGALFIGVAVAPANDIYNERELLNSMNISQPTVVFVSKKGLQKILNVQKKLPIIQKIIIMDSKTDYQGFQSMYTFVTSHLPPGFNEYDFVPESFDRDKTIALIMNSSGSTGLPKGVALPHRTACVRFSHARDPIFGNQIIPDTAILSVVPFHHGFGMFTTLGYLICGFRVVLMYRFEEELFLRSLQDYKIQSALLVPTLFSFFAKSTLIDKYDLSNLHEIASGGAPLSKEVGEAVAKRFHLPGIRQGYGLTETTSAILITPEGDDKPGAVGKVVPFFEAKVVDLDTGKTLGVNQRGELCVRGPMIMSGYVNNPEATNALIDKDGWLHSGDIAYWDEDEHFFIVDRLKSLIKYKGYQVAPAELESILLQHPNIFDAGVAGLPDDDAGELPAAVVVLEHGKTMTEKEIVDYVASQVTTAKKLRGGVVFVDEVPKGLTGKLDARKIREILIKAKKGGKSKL

COc1ccc2c3c([nH]c2c1)C(C)=NCC3
active: [13] 13.3 µM | [17] 18.6 µM | [19] 27.2 µM
inactive: all other assays above

Source: PubChem BioAssay (NCATS)
